Laboratory results as given in PubChem BioAssay (NCATS).
Records with an inconclusive call do not appear. Entries that show only a call come without a potency. Calls of active or inactive are those of the source. Unless noted, calls come from the whole dose curve; as a rule, active = well fitted curve in the direction sought with a large enough effect; inconclusive = small, poorly fitted or top-dose-only effect, or another doubt; inactive = no such curve, though single readings can be large; an effect the other way counts as inactive or inconclusive.

biological target: 3',5'-cyclic-AMP phosphodiesterase 4B (Homo sapiens) (UniProt Q07343); assay: qHTS Assay for Inhibitors of PDE-IV (AID 607; active = well fitted activation curve with a large enough effect in the main read-out, with a control signal flat, not every such curve was filed as active); settings: HEK293 ACTOne CNG channel cells, membrane potential fluorescence; series mostly up to 22.9 µM
Sequence (Q07343 whole entry, looked up): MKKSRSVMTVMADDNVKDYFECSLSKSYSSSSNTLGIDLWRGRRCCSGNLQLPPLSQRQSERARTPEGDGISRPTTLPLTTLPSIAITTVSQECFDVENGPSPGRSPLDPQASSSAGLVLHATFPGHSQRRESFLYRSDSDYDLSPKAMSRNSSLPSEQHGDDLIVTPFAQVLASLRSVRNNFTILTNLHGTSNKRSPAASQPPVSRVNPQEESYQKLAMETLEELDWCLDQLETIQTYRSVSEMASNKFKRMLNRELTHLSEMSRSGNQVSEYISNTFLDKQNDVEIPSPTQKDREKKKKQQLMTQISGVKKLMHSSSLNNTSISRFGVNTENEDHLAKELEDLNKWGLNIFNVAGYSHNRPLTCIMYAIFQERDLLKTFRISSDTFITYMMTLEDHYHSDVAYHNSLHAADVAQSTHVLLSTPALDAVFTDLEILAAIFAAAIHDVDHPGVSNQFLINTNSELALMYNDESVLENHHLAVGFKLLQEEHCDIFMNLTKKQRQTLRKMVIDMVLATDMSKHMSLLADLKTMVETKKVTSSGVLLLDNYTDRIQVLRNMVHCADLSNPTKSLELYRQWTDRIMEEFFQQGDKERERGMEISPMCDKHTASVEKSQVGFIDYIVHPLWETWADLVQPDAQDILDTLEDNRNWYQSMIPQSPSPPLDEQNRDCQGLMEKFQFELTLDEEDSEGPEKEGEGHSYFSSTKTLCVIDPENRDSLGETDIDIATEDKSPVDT
Summary of the method: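 Cell-based read-out of cAMP via a modified cyclic nucleotide-gated channel and membrane potential dye (535/590 nm) in HEK293 cells expressing PDE4 endogenously. Compounds tested up to 22.9 uM final; 100 uM RO 20-1724 reference.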

| SMILES | Potency |
| --- | --- |
| C[C@](Cc1ccc(O)c(O)c1)(NN)C(=O)O | inactive |
| C=C1C(=O)O[C@@H]2[C@H]3O[C@]3(C)CCC=C(C)CC[C@@H]12 | inactive |
| O=C(c1ccc2c(c1)OCCO2)N1CCCCC1 | inactive |

biological target: Guanine nucleotide-binding protein G(i) subunit alpha-1 (Homo sapiens) (UniProt P63096); assay: qHTS Assay for Inhibitors of RGS12 GoLoco Motif Activity (Green Fluorophore) (AID 879); settings: Galphai1/FITC-RGS12 GoLoco peptide, fluorescence polarization; series mostly up to 57.1 µM;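 note: negative values mean loss of peptide binding seen as reduced polarization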
Sequence (P63096 whole entry, looked up): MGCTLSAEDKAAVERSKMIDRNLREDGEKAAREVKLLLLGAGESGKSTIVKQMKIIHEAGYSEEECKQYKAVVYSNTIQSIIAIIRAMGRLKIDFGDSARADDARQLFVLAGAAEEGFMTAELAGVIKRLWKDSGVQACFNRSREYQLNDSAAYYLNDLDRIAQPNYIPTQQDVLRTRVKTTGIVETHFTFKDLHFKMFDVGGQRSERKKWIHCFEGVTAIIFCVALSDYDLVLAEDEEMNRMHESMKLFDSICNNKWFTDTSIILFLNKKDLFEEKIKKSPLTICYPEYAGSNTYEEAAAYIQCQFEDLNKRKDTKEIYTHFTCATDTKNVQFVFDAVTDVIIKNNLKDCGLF
Summary of the method: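 A drop in FITC polarization marked displacement of the FITC-tagged RGS12 GoLoco peptide (10 nM) from Gαi1 (50 nM). Compounds were incubated 10 min at room temperature in Tris pH 7.5 buffer containing 150 mM NaCl, 0.1 mM GDP and 0.05% NP40; unlabeled peptide titration served as control.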

| SMILES | Potency |
| --- | --- |
| Nc1nc2[nH]c(=O)cnc2c(=O)[nH]1 | inactive |
| CCN(c1nc(N)c(C(=O)N=C(N)N)nc1Cl)C(C)C | inactive |
| O=c1[nH]ccc2c(O)cccc12 | inactive |
| N[C@@H](CS(=O)O)C(=O)O | inactive |
| O=C(O)/C(=C/c1c(C(=O)O)[nH]c2cc(Cl)cc(Cl)c12)c1ccccc1 | inactive |
| CC(C)(C)c1cc(/C=C(\C#N)C(N)=S)cc(C(C)(C)C)c1O | inactive |
| N#C/C(=C\c1ccc(O)c(O)c1)C(=O)NCCCNC(=O)/C(C#N)=C/c1ccc(O)c(O)c1 | inactive |
| c1ccc2c(c1)CC(N1CCN(c3cccc4c3OCCO4)CC1)C2 | inactive |
| COc1ccccc1N1CCN(CCCNc2c(C)c(=O)n(C)c(=O)n2C)CC1 | inactive |
| C[C@H](NC(=O)/C(C#N)=C/c1ccc(O)c(O)c1)c1ccccc1 | inactive |
| CCN1C(=O)C=CC1=O | inactive |
| Cc1nc(N=Nc2ccc(S(=O)(=O)O)cc2S(=O)(=O)O)c(COP(=O)(O)O)c(C=O)c1O | inactive |
| N[C@@H](Cc1ccc(O)c(I)c1)C(=O)O | inactive |
| N=C(N)c1ccc(N)cc1 | inactive |
| COC(=O)[C@H](NC(=O)c1cc(-c2ccccc2)nc2ccccc12)c1ccccc1 | inactive |
| COc1cc(CNC(=O)CCCCCCC(C)C)ccc1O | inactive |

| SMILES | Potency |
| --- | --- |
| CC[C@@H]1Cc2cc(O)ccc2C2=C1c1ccc(O)cc1C[C@H]2CC | inactive |
| Nc1nc2ccc(Cl)cc2c2nc(-c3ccco3)nn12 | inactive |
| O=c1cc(-c2ccccc2)[nH]c2nc(Cl)ccc12 | inactive |
| O=c1ccc2c(OCCCCc3ccccc3)c3ccoc3cc2o1 | inactive |
| CC(=O)N[C@@H](Cc1c[nH]c2ccccc12)C(=O)OCc1cc(C(F)(F)F)cc(C(F)(F)F)c1 | inactive |
| NC(=Nc1ccccc1)NC(=O)c1nc(Cl)c(N)nc1N | inactive |
| NOCC(=O)O | inactive |
| Cc1ccc([N+](=O)[O-])cc1S(=O)(=O)N(C)C | inactive |
| CCCC(=O)NCCc1c2n(c3ccc(OC)cc13)CCCc1ccccc1-2 | inactive |
| O=C(O)Cc1c[nH]c2ccc(O)cc12 | inactive |
| COc1ccc(-c2ccc(N)[n+](CCCC(=O)O)n2)cc1 | inactive |
| N#C/C(=C\c1ccc(O)c(O)c1)C(=O)NCCc1ccccc1 | inactive |
| N#Cc1cc2nc(O)c(O)nc2cc1[N+](=O)[O-] | inactive |
| COc1cc(N)c(Cl)cc1C(=O)OCCN1CCCCC1 | inactive |
| O=C(O)C1=CCCNC1 | inactive |
| CN1CCN(c2nc3cc(C(F)(F)F)ccc3n3cccc23)CC1 | inactive |

biological target: Cytochrome P450 3A4 (Homo sapiens) (UniProt P08684); assay: qHTS Assay for Inhibitors and Substrates of Cytochrome P450 3A4 (AID 884); settings: recombinant CYP3A4, Luciferin-PPXE luminescence; series mostly up to 57.1 µM; note: nearly all actives have a fitted effect of over 50% in size; note: potency is the fitted concentration of half-maximal effect
Sequence (P08684 whole entry, looked up): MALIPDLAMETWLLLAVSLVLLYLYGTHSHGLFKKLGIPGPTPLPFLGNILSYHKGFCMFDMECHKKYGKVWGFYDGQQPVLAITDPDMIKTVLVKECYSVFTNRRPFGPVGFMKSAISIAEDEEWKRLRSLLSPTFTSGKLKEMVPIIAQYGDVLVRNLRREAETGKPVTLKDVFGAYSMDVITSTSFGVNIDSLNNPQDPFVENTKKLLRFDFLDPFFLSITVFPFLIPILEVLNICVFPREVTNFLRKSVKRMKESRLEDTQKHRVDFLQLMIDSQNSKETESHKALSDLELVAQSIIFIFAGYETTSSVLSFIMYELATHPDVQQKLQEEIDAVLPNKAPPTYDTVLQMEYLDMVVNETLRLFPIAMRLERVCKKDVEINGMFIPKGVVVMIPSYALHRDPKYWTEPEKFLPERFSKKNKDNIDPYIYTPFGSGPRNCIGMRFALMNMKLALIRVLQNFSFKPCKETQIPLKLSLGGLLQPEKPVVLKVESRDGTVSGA
Summary of the method: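 Luminescent readout of luciferin produced by CYP3A4 (20 nM) dealkylation of Luciferin-PPXE, 25 uM (its KM). NADPH-driven reaction ran 60 min at RT after 10 min compound preincubation; data scaled to 57 uM ketoconazole as 100% inhibition.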

| SMILES | Potency |
| --- | --- |
| CC(C)(C)c1cc(/C=C(\C#N)C(N)=S)cc(C(C)(C)C)c1O | 3.98 µM (active) |
| c1ccc2c(c1)CC(N1CCN(c3cccc4c3OCCO4)CC1)C2 | inactive |
| C[C@H](NC(=O)/C(C#N)=C/c1ccc(O)c(O)c1)c1ccccc1 | 3.16 µM (active) |
| N[C@@H](Cc1ccc(O)c(I)c1)C(=O)O | inactive |
| Cc1ccc([N+](=O)[O-])cc1S(=O)(=O)N(C)C | inactive |
| N#C/C(=C\c1ccc(O)c(O)c1)C(=O)NCCc1ccccc1 | 3.98 µM (active) |
| COc1cc(N)c(Cl)cc1C(=O)OCCN1CCCCC1 | 15.8 µM (active) |
| O=C(O)C1=CCCNC1 | inactive |

biological target: Cytochrome P450 2D6 (Homo sapiens) (UniProt P10635); assay: qHTS Assay for Inhibitors and Substrates of Cytochrome P450 2D6 (AID 891); settings: recombinant CYP2D6, luciferin-ME EGE luminescence; series mostly up to 57.1 µM;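 note: luciferin methyl ether substrate demethylated by CYP2D6 with NADPH regeneration; nearly all actives have a fitted effect of over 60% in size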
Sequence (P10635 whole entry, looked up): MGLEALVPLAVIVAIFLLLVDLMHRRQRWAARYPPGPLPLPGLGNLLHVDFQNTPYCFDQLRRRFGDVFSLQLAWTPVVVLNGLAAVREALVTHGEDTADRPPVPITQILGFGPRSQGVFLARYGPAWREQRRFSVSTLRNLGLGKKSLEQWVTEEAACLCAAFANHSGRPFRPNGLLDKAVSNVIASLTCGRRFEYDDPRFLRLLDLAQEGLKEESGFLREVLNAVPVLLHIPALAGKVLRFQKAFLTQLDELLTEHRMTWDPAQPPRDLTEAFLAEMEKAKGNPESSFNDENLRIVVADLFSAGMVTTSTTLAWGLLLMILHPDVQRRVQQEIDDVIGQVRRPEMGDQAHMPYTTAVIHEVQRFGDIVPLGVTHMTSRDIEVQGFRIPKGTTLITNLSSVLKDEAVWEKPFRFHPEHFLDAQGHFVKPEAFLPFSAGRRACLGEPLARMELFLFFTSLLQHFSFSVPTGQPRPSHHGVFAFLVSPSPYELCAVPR
Summary of the method: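 Luminescent read-out of luciferin formed by 5 nM human CYP2D6 demethylating 30 uM Luciferin-ME EGE (Km level) over 60 min at room temperature after NADPH regeneration addition. Data normalized to full inhibition by 1.43 uM quinidine.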

| SMILES | Potency |
| --- | --- |
| C[C@H](NC(=O)/C(C#N)=C/c1ccc(O)c(O)c1)c1ccccc1 | inactive |
| C[C@](Cc1ccc(O)c(O)c1)(NN)C(=O)O | inactive |
| C=C1C(=O)O[C@@H]2[C@H]3O[C@]3(C)CCC=C(C)CC[C@@H]12 | inactive |
| O=C(c1ccc2c(c1)OCCO2)N1CCCCC1 | inactive |
